# Experimental data: the supplement of paper PMC12632987
# T1: USP38, Q8NB14
# T1 chain: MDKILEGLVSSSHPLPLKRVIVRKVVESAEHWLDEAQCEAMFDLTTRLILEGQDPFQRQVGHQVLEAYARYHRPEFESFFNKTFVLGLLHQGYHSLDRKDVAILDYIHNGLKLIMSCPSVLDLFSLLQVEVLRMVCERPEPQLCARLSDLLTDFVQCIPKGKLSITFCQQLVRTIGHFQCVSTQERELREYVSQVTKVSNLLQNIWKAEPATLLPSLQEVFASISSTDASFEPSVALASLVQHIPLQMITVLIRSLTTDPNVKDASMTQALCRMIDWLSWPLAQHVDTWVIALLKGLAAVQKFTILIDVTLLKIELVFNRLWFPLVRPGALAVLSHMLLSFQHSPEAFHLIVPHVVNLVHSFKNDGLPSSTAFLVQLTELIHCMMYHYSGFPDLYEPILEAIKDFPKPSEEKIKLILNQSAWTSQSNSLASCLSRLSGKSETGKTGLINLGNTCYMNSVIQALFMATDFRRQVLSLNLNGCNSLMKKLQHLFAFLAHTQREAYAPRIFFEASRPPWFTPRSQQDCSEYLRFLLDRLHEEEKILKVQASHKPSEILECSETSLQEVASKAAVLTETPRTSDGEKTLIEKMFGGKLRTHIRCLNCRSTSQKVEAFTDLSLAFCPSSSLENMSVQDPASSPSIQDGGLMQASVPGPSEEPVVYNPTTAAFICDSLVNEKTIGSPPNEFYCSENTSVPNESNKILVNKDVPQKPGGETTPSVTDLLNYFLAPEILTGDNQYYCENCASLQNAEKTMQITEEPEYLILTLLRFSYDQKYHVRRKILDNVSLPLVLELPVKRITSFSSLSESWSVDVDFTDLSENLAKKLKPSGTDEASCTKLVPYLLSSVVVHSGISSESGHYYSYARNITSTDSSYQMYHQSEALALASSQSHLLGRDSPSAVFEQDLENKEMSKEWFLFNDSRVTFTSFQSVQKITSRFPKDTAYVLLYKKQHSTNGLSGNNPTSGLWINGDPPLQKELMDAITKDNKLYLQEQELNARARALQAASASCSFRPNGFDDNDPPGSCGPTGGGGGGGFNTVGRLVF
# B1: usp_38_diff_out_18_14_275 (protein)
# chain: SSELSEALQSNLESLKKDVKEDTERVLRLLEKRKDDPEQVKRIEERARRNLEGVIKFAEEVLKLAKELGDKETQKAAEELIKLAKEARKRVEEKVKEVLA
# B2: usp_38_diff_out_18_14_276 (protein)
# chain: SSELSEALKSNLESLKKDVKEDTERVLRLLDKRKDDPEQVKRIVERAERDLAGVREYAKEVLREAEERGDEETKKAAEELLKEADAALAKVKAKAKEVLA
# B3: usp_38_diff_out_18_14_277 (protein)
# chain: SEELKEALKSNLESLKKDVEEDTKRVIELLDKRKDDPEEVKRIYERAKRNLAGVKEYAKEVLEEAEKAGDEETKKAAEELIKKAEEAEKKIEEKVKEVLA
# B4: usp_38_diff_out_18_14_279 (protein)
# chain: SEELNEALLSNLESLKEDVERDTERVLRLLEANRDDPERVKRIVERAERNLAGVIEFAKEVLKEAEKAGNEELLKAAKELIKRAKEALERIRRKAEEVLA
# B5: usp_38_diff_out_18_14_280 (protein)
# chain: SEELSEALLSNLKSLKKDVEEYTKRVLRLLEKNKDDPERVKRIKERAERNLAGVKKYAEEVLKEAEEEGDEETLKAAKELKETAEKALAEIEKKVKEVLA
# B6: usp_38_diff_out_18_14_281 (protein)
# chain: SEELSKALLSNLESLKKDVEEDTERVLRLLEKNKDDPERVKRIVERAERDLAGVIEYAKEVLELAKKNGDEETLKAAKELIKKAEEARKRIEEKAKKVLA
# B7: usp_38_diff_out_18_14_282 (protein)
# chain: MEELSEALKSNLESLKKDVEEDTKRVIELLEKNKDDPERVKRIYERAERNLEGVLTYAEEVLELAEKLGDEEVKKAAEELKKEAEKAREEIKKKVEKVLA
# B8: usp_38_diff_out_18_14_283 (protein)
# chain: SEELSKALKSNLESLKEDVKKDTERVLRLLEKRKDDPEQVKRIKERAERNLEGVITYAEEVLKEAEKEGDEEVKKAAKELIEEAKKAREKIEEKVKEVLA
# B9: usp_38_diff_out_18_14_284 (protein)
# chain: SAELAAAEKAALEILKTDVKKDTERVIRLLKKAKDDPERVKRIYERAKRNLEGVETYAKEVLERAKKAGDKETKAAAEELLKEIEEAKKKIEEAYKEVMA
# B10: usp_38_diff_out_18_14_285 (protein)
# chain: SAELAAAEKSALEILKKDVKEFTKRVIRLLKKSKDDPERVKRIYDRAKRDLAGVEKYAQEVLKRAEKAGDKETKAAAKELLKEIEKAKEEIEKEYKEVMA
# B11: usp_38_diff_out_18_14_286 (protein)
# chain: SAELAAAEKSALEILKKDVKEDTKRVIRLLEKAKDDPELVERIYERAKRDLAGVRAYAEEVLKRAEEAGDEETKAAAKELLKEIDKAKKEIDAAYKKVMA
# B12: usp_38_diff_out_18_14_287 (protein)
# chain: SEEEAEALKSALEILRGDVDAYTERVIRLLEQAAGDPERVRRIHERARRNLAGVRAYAEEVLKRAEEAGDEETKKAAEELLRRVAEAEARIAARYAEVTA
# B13: usp_38_diff_out_18_14_288 (protein)
# chain: SEELSEAEISALKLLREDVERDTERTIRLLERARDDPERVRRIVERRERNLAGVRAYAEEVKKEAEERGDEETVKAAEELLRAIEEARARVAAARERVLA
# B14: usp_38_diff_out_18_14_289 (protein)
# chain: AEELSAAERAALELLLEEVRRDTERTIRLLRRVRDDPERVERIVERAERNLAGVRAYAEDVRARARAAGDEETVAAADRLLAEVEAARARIEEERRRVLA
# B15: usp_38_diff_out_18_14_290 (protein)
# chain: SEELSKAEISALELLKKEVKENTERTIKLLEKVKDDPELVKRVMERAERNLAGVRAYAEDVKERAKERGDEETVKAAEELLKEIEEARKKLKEEYKKVMA
# B16: usp_38_diff_out_18_14_291 (protein)
# chain: SEELSEAEKSALELLKEEVKKDTERTIKLLEKVKDDPERVERIVERANRNLEGVRAYAEAVKKEAEARGDEETVKAAEELLKTIEEARERIEKAYKEVKA
# B17: usp_38_diff_out_18_14_292 (protein)
# chain: SEELSEAEKSVLETLKKDVREDTERTIRLLEKVKDDPERVKRVVERARRNLAGVRAYAEEVKERAEKRGDEETVKAAEELLKEVEKAEERIEKAEEEVLK
# B18: usp_38_diff_out_18_14_293 (protein)
# chain: DAELSAAERSALATLRTDVAADTARTIALLKRVKDDPERVDRVVERARRNLAGVRAFAEEVLREAEERGDEETVAAARELLAAIDAAEAAVAAAAAAVRA
# B19: usp_38_diff_out_18_14_294 (protein)
# chain: SSELSEAEVSALELLKKEVREDTERTIRLLEKVKDDPERVKRIVERRQRNLAGVRAYAEEVRRRAEELGDEETVAAANELLAEIDKAEKEVEEAVKRVEA
# B20: usp_38_diff_out_18_14_295 (protein)
# chain: SEELSKAEISVLETLTKEVEADTDRTIALLEKVADDPERVKRIVERANRNLAGVRAYAEEVKERAEERGDEETVKKAEELLKKIDEAEARIAAAEAAVRA
# B21: usp_38_diff_out_18_14_296 (protein)
# chain: SSELSEAERSVLELLKEEVKKDTERTIKLLEKVKDDPERVKRIVERAERNLAGVRAFAEEVKERAEKEGDEETVKAAEELLAEIDAARERIAAAREKVLA
# B22: usp_38_diff_out_18_14_297 (protein)
# chain: SEELSEAEISNLELLKKEVEEDTERTIELLEKVKDDPERVKRIVERALRNLAGVEAYAKDVKERAEKEGNEKTVAAANELLATIEEARKRIEEKYKKVME
# B23: usp_38_diff_out_18_14_299 (protein)
# chain: SAELAEAKAANLKLLKTDVKEDTERVIKLLKKNKNDPERVKRIYDRAKRNLAGVRTYAEEVLEEAKAAGDAATAAAAQELLKTIDEEEKKIEEEYKKVMA
# B24: usp_38_diff_out_18_14_300 (protein)
# chain: SAELAEALKSNLEILKEDVKRYTERVIRLLRKNKDDPERVKRIYERAKRDLEGVRKFAEEVLKLAKEEGDEETAKAAEELLKTIEEEEKRIEEEYKRVMA
# B25: usp_38_diff_out_18_14_301 (protein)
# chain: SEELAEALRSNLELLKEDVKEDTERVIRLLKKNKNDPERVKDIYERAKRNLAGVREYAEEVLEEAEEAGDEETAEAARELLETIEEERKKIEEEYKKVMA
# B26: usp_38_diff_out_18_14_302 (protein)
# chain: AAELAAAKKSNLESLKKDVEEDTKRVIELLEKAKDDPERVKRIYENAKRNLAGVRKYAEEVKKEAEEAGDKETVAAAEELLKTIEEAEKKVEEAYKKVMA
# B27: usp_38_diff_out_18_14_303 (protein)
# chain: GEELAKAELENLKQLKADVKAYTERVIRLLEAARDDPERVKRIYERAQRDLAGVETYAKEVKKEAEKRGDKELVKAAEELLKEVAAARERVEAAYRAVMA
# B28: usp_38_diff_out_18_14_304 (protein)
# chain: SEELAAALKSNLESLTKEVKEDTERVIKLLKKRKDDPEEVKRIYERAERNLAGVEAYAKEVKAEAEKAGDAETVAAAEALLKEVKEAREKVKKAYEEVMA
# B29: usp_38_diff_out_18_14_306 (protein)
# chain: SEELAEAERSNLESLKKDVKEYTERVIKLLEKAKDDPERVKRIYERAKRNLAGVEEYAKEVLKRAKEAGDEETVKAAEELLKTIEEARKKVEEAYEKVMK
# B30: usp_38_diff_out_18_14_307 (protein)
# chain: GEELAAAQLSNLNSLKTDVEKDTERVIKLLKKAKDDPERVKRIYERAKRNLAGVRTYATEVKEEAEKAGNAELVAAANDLLATIDDAEKKIEEEYKKVMA
# B31: usp_38_diff_out_18_14_308 (protein)
# chain: AEELAAAKKSNLESLKEEVKKYTERVIELLKKAKDDPERVKRIYERAQRDLEGVRTYAEEVLKEAEAAGDEETKAAAKELLKEIDEAKKKVEKAYKEVMA
# B32: usp_38_diff_out_18_14_309 (protein)
# chain: SAELAEAKKKNLEQLTTDVKEDTERVIRLLRKRRDDPEAVKRLYERAQRNLAGVRKYAEEVKKEAEKAGDKETVAAAEKLLKEVAEAEKRIEEEYARVMA
# Biological target: T1, USP38, Q8NB14
# Assay: median log2 fold change of GCK-ALFA target abundance (FLAG IP / Myc IP barcode read proportion) (log2 ratio); each designed protein is fused to an ALFA-tag nanobody in HEK293 cells to bring the named protein to FLAG-tagged glucokinase (GCK); Myc marks an untargeted standard; higher = target protein stabilised (more abundant)
# Conditions: target protein: 3xFLAG-MCP-GCK-ALFA reporter; HEK293 landing pad (RPLP)
# Method in brief: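 Binders fused to an ALFA nanobody were recombined as a library into HEK293 landing-pad cells, which were induced with 2 μg mL^−1 doxycycline and then transfected to express a FLAG-tagged target and a Myc-tagged standard. After 48 h, circular RNA barcodes recovered by anti-FLAG and anti-Myc immunoprecipitation of lysates were reverse transcribed, amplified and sequenced. Each binder's target abundance is the median log2 ratio of FLAG to Myc barcode read proportions, from barcodes present at ≥10^−7 in both replicates, binders carrying ≥3 barcodes per replicate, a 10^−6 pseudocount and pooled replicates.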
row,Binder,median log2 fold change
1,B1,-0.129
2,B2,0.242
3,B3,0.312
4,B4,-0.00242
5,B5,-0.87
6,B6,0.189
7,B7,0.237
8,B8,-0.104
9,B9,0.0553
10,B10,-0.615
11,B11,0.128
12,B12,-0.622
13,B13,-0.282
14,B14,-0.0195
15,B15,0.00299
16,B16,-0.0115

row,Binder,median log2 fold change
1,B17,0.0826
2,B18,-0.59
3,B19,0.136
4,B20,0.017
5,B21,-0.447
6,B22,0.335
7,B23,-0.444
8,B24,-0.852
9,B25,-0.149
10,B26,0.326
11,B27,-0.327
12,B28,0.296
13,B29,-0.549
14,B30,-0.0463
15,B31,-0.392
16,B32,-0.138
